Source: PubChem BioAssay
Giardia FBPA inh-1: blocks Giardia fructose-bisphosphate aldolase activity; purified Giardia FBPA; Potency, µM (highest dose often 59.6 µM), usual class: inhibitors; 290,000 tested, 0.71% active; also: nearly all actives have a fitted effect of over 55% in size
Target sequence (A8B2U2 whole entry, looked up): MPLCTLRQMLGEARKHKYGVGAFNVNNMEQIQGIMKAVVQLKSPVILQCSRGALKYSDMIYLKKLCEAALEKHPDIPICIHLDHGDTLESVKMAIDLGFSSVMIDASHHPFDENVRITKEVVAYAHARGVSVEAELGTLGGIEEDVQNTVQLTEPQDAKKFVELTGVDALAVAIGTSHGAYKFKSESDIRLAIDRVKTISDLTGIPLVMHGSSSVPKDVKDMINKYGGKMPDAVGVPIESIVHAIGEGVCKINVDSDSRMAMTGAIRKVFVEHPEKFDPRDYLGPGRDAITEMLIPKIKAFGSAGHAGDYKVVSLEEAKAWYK
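Giardia FBPA (40 nM reagent) was preincubated 10 min at RT with compound (up to 57.5 uM final), then substrate plus GAPDH/TPI/NAD/arsenate coupling system with diaphorase/resazurin was added; resorufin fluorescence (525/598 nm) was read after 20 min.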
Sm TGR inh: S. mansoni TGR enzyme inhibition; AID 485364; Q962Y6; 360,000 tested, 3% active; purified TGR, DTNB reduction, TNB absorbance 405 nm; Potency, µM (top dose mostly 114 µM), most hits filed as inhibitors; also: nearly all actives have a fitted effect of over 60% in size
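TGR 20 nM + NADPH 100 uM (dispensed conc.), cpd preinc 15 min RT; start with NADPH (500 uM addition) then DTNB (15 mM addition). Kinetic TNB absorbance, 405 nm filter. Four-parameter Hill fit across titration.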
AmpC no deterg: inhibitors of E. coli AmpC beta-lactamase without detergent. 330,000 tested, 0.52% active. AID 485341. Potency, µM (series often up to 57.1 µM), actives largely listed as inhibitors. AmpC nitrocefin hydrolysis, absorbance 480 nm, 0.0001% Triton; also: nearly all actives have a fitted effect of over 20% in size
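20 mM phosphate pH 7.0 + 0.01% (detergent screen) or 0.0001% Triton X-100; 5.3 nM AmpC reagent; cpd preinc 15 min RT; nitrocefin (800 uM stock) to start; A480 q20 s × 4 min; Activity was normalised to no-enzyme and no-compound control wells.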
AmpC detergent: blocks E. coli AmpC beta-lactamase in detergent assay; P00811; AmpC hydrolysis of nitrocefin, absorbance 480 nm, 0.01% Triton; Potency, µM (highest dose often 114 µM), hits mostly inhibitors; 370,000 tested, 0.041% active; also: nearly all actives have a fitted effect of over 25% in size
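20 mM phosphate pH 7.0 + 0.01% (detergent screen) or 0.0001% Triton X-100; 5.3 nM AmpC reagent; cpd preinc 15 min RT; nitrocefin (800 uM stock) to start; A480 q20 s × 4 min; Activity was normalised to no-enzyme and no-compound control wells.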
Giardia growth: blocks growth of Giardia lamblia trophozoites. shares compounds with Giardia FBPA inh-1. Giardia lamblia trophozoite growth inhibition. Potency, µM (highest dose often 57.5 µM), hits mostly inhibitors. 1,500 tested, 5% active. AID 2785;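 also: trophozoites exposed to compound for 48 h at 37 °C; nearly all actives have a fitted effect of over 70% in size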
Mammal cell tox: toxic to mammalian cells in Giardia aldolase counter-screen; shares compounds with Giardia FBPA inh-1; mammalian cell viability counter-screen, qHTS; Potency, µM (top dose mostly 57.5 µM), most hits filed as inhibitors; 1,500 tested, 4% active; AID 2786;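 also: Chinese hamster ovary cells used as mammalian cytotoxicity surrogate; viability measured as cellular ATP by luminescence; compound exposure lasted 48 h before reading; nearly all actives have a fitted effect of over 60% in size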
Giardia FBPA inh-2: confirmation of Giardia fructose-bisphosphate aldolase inhibitors. shares compounds with Giardia FBPA inh-1. purified Giardia aldolase enzyme activity, qHTS. Potency, µM (top dose mostly 57.5 µM), usual class: inhibitors. 1,500 tested, 5% active. AID 2787; also: nearly all actives have a fitted effect of over 45% in size
Rabbit aldolase: rabbit FBP aldolase inhibition by Giardia aldolase hits | shares compounds with Giardia FBPA inh-1 | Rabbit muscle FBPA enzyme inhibition, selectivity counter-screen | Potency, µM (highest dose often 57.5 µM), usual class: inhibitors | 1,500 tested, 4% active; also: nearly all actives have a fitted effect of over 60% in size
GAPDH coupling: counter-screen for Giardia aldolase inhibitors: GAPDH coupling enzyme; 1,500 tested, 6% active; Potency, µM (titrated, usually from 57.5 µM), usual class: inhibitors; shares compounds with Giardia FBPA inh-1; GAPDH coupling enzyme counterscreen, biochemical, qHTS; AID 2795; also: nearly all actives have a fitted effect of over 55% in size
Each line names hits and unclear results; the compound was inactive in the other large screens (follow-up assays come after a bar, where shown); ! = repeats disagree; [ ] = another dose, or the depositor's remark. Rows were chosen to be rich in hits. Some 3.6% of all compounds tested hit in one or more screens of this group. Calls follow the shape of the dose curve; as a rule, active = well fitted curve in the direction sought with a large enough effect; inconclusive = small, poorly fitted or top-dose-only effect, or another doubt; inactive = no such curve, though single readings can be large; an effect the other way counts as inactive or inconclusive.

N#C/C(=C(/O)CCl)c1nc2c(s1)CCc1ccccc1-2	Giardia FBPA inh-1 14.1µM, Sm TGR inh 7.94µM | Giardia growth inconclusive | Mammal cell tox inactive | Giardia FBPA inh-2 inconclusive | Rabbit aldolase inconclusive | GAPDH coupling inactive
CN1CCN(C(=S)c2ccc(Br)cc2)CC1	Giardia FBPA inh-1 15.8µM | Giardia growth inactive[10.4 µM] | Mammal cell tox inactive | Giardia FBPA inh-2 inactive | Rabbit aldolase inconclusive | GAPDH coupling inconclusive
COc1cc(C(=O)NCCC(c2ccccc2)c2ccccc2)cc(OC)c1OC	Sm TGR inh inconclusive
Cc1ccc(C)c(NC(=S)N2CCN(c3ccccn3)CC2)c1	none
CC(C)c1onc(C(=O)N(C)Cc2ccccc2)c1[N+](=O)[O-]	none
Cc1ccc(C2CC(=O)N3CN(Cc4ccco4)CSC3=C2C#N)cc1 (stereo unspecified)	Giardia FBPA inh-1 inconclusive, AmpC detergent inconclusive
O=C(O)c1ccc(NC(=S)NC(=O)c2cccnc2)cc1	Giardia FBPA inh-1 3.5µM, Sm TGR inh 35µM | Giardia growth inactive | Mammal cell tox inactive | Giardia FBPA inh-2 inactive | Rabbit aldolase inactive | GAPDH coupling inactive
Cc1cc(NS(=O)(=O)c2ccc3nc(-c4ccccc4)[nH]c3c2)ccc1Br	none (no result: Giardia FBPA inh-1, AmpC no deterg)
Cc1ccc(S(=O)(=O)N2CCOC23CCN(C(=O)c2cc(Cl)ccc2Cl)CC3)cc1	none
COc1ccc(OC)c(C2CC(=O)N3CN(c4ccc(C)c(Cl)c4)CSC3=C2C#N)c1 (stereo unspecified)	Giardia FBPA inh-1 5µM, Sm TGR inh 20µM, AmpC detergent inconclusive | Giardia growth inactive[10.4 µM] | Mammal cell tox inactive | Giardia FBPA inh-2 inconclusive | Rabbit aldolase inconclusive | GAPDH coupling inactive
CCc1cc2c(=O)n(Cc3ccccc3)c(SC3CCOC3=O)nc2s1 (stereo unspecified)	none
O=C(Oc1c(CN2CCOCC2)cc(Cl)c2cccnc12)c1ccccc1F	Giardia FBPA inh-1 16µM | Giardia growth 7.9µM | Mammal cell tox 7.9µM | Giardia FBPA inh-2 inconclusive | Rabbit aldolase inconclusive | GAPDH coupling inactive
O=C(Nc1ccc2c(c1)OCCO2)N1CCN(Cc2ccccc2)CC1	none
CCOC(=O)c1ccc(NC(=O)Nc2ncccc2C)cc1	none
COc1ccc(OC)c(C2CC(=O)N3CN(c4cccc(Cl)c4C)CSC3=C2C#N)c1 (stereo unspecified)	Giardia FBPA inh-1 1.4µM, Sm TGR inh 10µM | Giardia growth inconclusive | Mammal cell tox inactive | Giardia FBPA inh-2 inactive | Rabbit aldolase inconclusive | GAPDH coupling inconclusive
CCN(CC(=O)Nc1ccccc1OC)CC(=O)Nc1ccccc1-c1ccccc1	Giardia FBPA inh-1 18µM | Giardia growth inactive | Mammal cell tox inactive | Giardia FBPA inh-2 inactive | Rabbit aldolase inactive | GAPDH coupling inactive
COc1ccc(CCN(C)C(=S)Nc2cccc(C)c2)cc1OC	none
O=C(O)CCCCCn1c(SCC(=O)c2ccc(O)c(O)c2)nc2ccsc2c1=O	Giardia FBPA inh-1 4µM | Giardia growth inactive[10.4 µM] | Mammal cell tox inactive | Giardia FBPA inh-2 inactive | Rabbit aldolase inactive | GAPDH coupling inactive
O=Cc1ccc(-c2cc(Cl)ccc2Cl)[nH]1	none
O=C(NCC1CCCN(C(=O)CN2CCCCC2)C1)c1ccccc1Cl (stereo unspecified)	none
COc1ccccc1CNC(=O)CCCn1c(=O)c2ccccc2n(Cc2ccc(F)cc2)c1=O	none (no result: Giardia FBPA inh-1, AmpC no deterg)
CN1CC[C@@]2(CCCN(S(=O)(=O)c3ccccc3)C2)C1	none (no result: Sm TGR inh, AmpC no deterg, AmpC detergent)
CCC(C)c1ccccc1NC(=O)C(C)N(C)Cc1cccc(OC)c1 (stereo unspecified)	Giardia FBPA inh-1 20µM | Giardia growth inconclusive | Mammal cell tox inactive | Giardia FBPA inh-2 inactive | Rabbit aldolase inactive | GAPDH coupling inactive
COc1ccc(CCNC(=O)CNCC2CCCO2)cc1OC (stereo unspecified)	Giardia FBPA inh-1 16µM | Giardia growth inactive | Mammal cell tox inactive | Giardia FBPA inh-2 inactive | Rabbit aldolase inactive | GAPDH coupling inactive
